Measured values from PubChem BioAssay AID2763 (National Center for Advancing Translational Sciences (NCATS), 2010).
Inconclusive results are not listed. Activity calls are given as the source filed them. The call rests on the fitted dose curve; in most records, active means well fitted inhibition curve with a large enough effect; inconclusive means small, poorly fitted or top-dose-only effect, or effect the other way; inactive means no such curve, though single readings can be large or run the other way.

Assay: Concentration response confirmation VP16 counterscreen for inhibitors of ROR gamma transcriptional activity; further: nearly all actives have a fitted effect of over 70% in size
Conditions: Drosophila S2 Gal4-VP16 UAS-luciferase, luminescence, 20 h; series mostly up to 46.1 µM
How it was run: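 Luciferase counterscreen: UAS-driven Photinus reporter in S2 cells expressing copper-inducible Gal4-VP16 fusion, 600 cells/well. Induced with copper sulfate (700 uM final) 1 hr after compound, incubated 20 hr at ambient temperature before luminescence detection.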
Potency means the concentration at half of the fitted maximal effect.

Compound | Potency
COc1ccc2nc(N3C(=O)CNC3=S)sc2c1 | 8.88 µM (active)
CCOC(=O)c1ccc2nc(Nc3nc4ccc(F)cc4s3)sc2c1 | 25 µM (active)
COc1cccc(Cn2c(NCc3ccco3)nc3c2c(=O)n(C)c(=O)n3C)c1 | 2.81 µM (active)
CCOC(=O)c1nnsc1Nc1ccc(C)c(C)c1 | inactive
N=C1S/C(=C\c2ccco2)C(=O)N1c1nccs1 | 0.396 µM (active)
Cn1nccc1C(=O)NC1CCCc2c1cnn2-c1ccc(F)cc1F (stereo not given) | 1.58 µM (active)
CCN(CC)C1CC(=O)N(c2cccc(C)c2)C1=O (stereo not given) | 25 µM (active)
CCN(CC(=O)Nc1ccc2c(c1)CCC2)Cc1nc2ccccc2c(=O)[nH]1 | 15.8 µM (active)
O=C(CCCN1C(=O)/C(=C/c2ccccc2Cl)SC1=S)Nc1cccnc1 | 14.1 µM (active)
Cc1oc(-c2ccccc2Cl)nc1CSCC(=O)O | 7.91 µM (active)
COC(=O)c1ccc2nc(Nc3nc4ccc(F)cc4s3)sc2c1 | 5.6 µM (active)
COc1ccc(-c2nnc(-c3ccc(N(C)C)cc3)o2)cc1 | inactive
Cc1cc(-c2ccccc2)nc(N2CCC(C(=O)NCc3ccccc3Cl)CC2)n1 | inactive
COc1ccc2nc(NC(=O)c3sc4nc(C)cc(C)c4c3N)sc2c1 | 0.0791 µM (active)
CC(C)(C)S(=O)(=O)c1cnc2c(-c3ccc(Cl)cc3)cnn2c1N | 6.28 µM (active)
COc1ccc(/C=C/C(=O)NC(=S)NCC2CCCO2)cc1 (stereo not given) | 14.1 µM (active)
COc1ccc(-c2cc(-c3ccccc3)n[nH]2)c(O)c1 | 19.9 µM (active)
Cc1cc(Br)c2nc3c(c(C(=O)O)c2c1)CCCCC3 | inactive

Compound | Potency
CCOC(=O)[C@@H]1[C@H]2COc3ccccc3[C@@H]2N2C(=O)N(c3ccc(OC)cc3)C(=O)[C@@]12C | inactive
CC1Oc2ccccc2N(CC(=O)NCCN2CCOCC2)C1=O (stereo not given) | inactive
O=C(COc1ccccc1)NNc1nc2c(F)cccc2s1 | inactive
COc1ccc(-c2c[n+]3c(n2-c2ccc(C)cc2)CCCCC3)cc1 | 3.53 µM (active)
O=C(O)c1ccccc1SC1CC(=O)N(c2ccc3c(c2)OCO3)C1=O (stereo not given) | 19.9 µM (active)
Cc1ccc(-n2[nH]c3c4c(ccc3c2=O)C(=O)c2ccccc2C4=O)cc1 | inactive
CCN(CC)c1ccc(/C=N/n2c(-c3ccccc3Br)n[nH]c2=S)cc1 | inactive
Cc1ccc(OCCCC(=O)Nc2nc3ccccc3[nH]2)cc1 | inactive
COC1CCN(C(=O)c2cc(COc3ccc(-n4cncn4)cc3)on2)CC1 | inactive
COC(=O)c1ccc(Oc2cc(C)nc(-n3nc(C)cc3C)n2)cc1 | 7.91 µM (active)
CNc1cc(C(F)(F)F)nc(-c2ccccn2)n1 | 8.88 µM (active)
COc1ccc(CNC(=O)COC(=O)C2CC3C=CC2C3)cc1 (stereo not given) | inactive
CNC(=O)NC(=O)CSc1nc2cc(C(=O)OC)ccc2c(=O)n1-c1ccccc1 | 25 µM (active)
Cc1c(OC(C)C(=O)NCc2cccnc2)ccc2c3c(c(=O)oc12)CCCC3 (stereo not given) | inactive
COc1cc(CNS(=O)(=O)c2ccc3c(c2)CC(C)N3C(=O)C2CCC2)cc(OC)c1OC (stereo not given) | 9.96 µM (active)
CCn1cc(C(=O)O)c(=O)c2cc(F)c(N3CCN(C(=S)NC(=O)c4ccccc4C)CC3)cc21 | inactive
O=C(NC(=S)Nc1nc(-c2ccccc2)cs1)c1cncc(Br)c1 | 7.91 µM (active)
